Laboratory results taken from PubChem BioAssay AID1053205 (Broad Institute, 2014).
Results with a measured potency or affinity are listed apart. Records with an inconclusive call do not appear. Active and inactive are the calls of the source.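 How the source made its calls: active means compounds lowering the FRET ratio whose fitted half-maximal concentration is at most twice their top tested dose; inconclusive means flat partial drop between 30 and 70 percent, or bad fit; inactive means the rest.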

target: Voltage-dependent L-type calcium channel subunit alpha-1D (Homo sapiens) (UniProt Q01668); test: inhibitors of CaV1.3 ICDI-IQ binding, dose response, cell-based, HEK293, YFP-IQ/CFP-ICDI FRET, cherry-picks (AID 1053205); settings: HEK293 YFP-IQ/CFP-ICDI FRET ratio, 10 min; series mostly up to 35 µM; FRET change, negative = inhibition: at the top concentration;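 further: 0% = median of neutral control wells and -100% = median of positive control wells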
Sequence (Q01668 whole entry, looked up): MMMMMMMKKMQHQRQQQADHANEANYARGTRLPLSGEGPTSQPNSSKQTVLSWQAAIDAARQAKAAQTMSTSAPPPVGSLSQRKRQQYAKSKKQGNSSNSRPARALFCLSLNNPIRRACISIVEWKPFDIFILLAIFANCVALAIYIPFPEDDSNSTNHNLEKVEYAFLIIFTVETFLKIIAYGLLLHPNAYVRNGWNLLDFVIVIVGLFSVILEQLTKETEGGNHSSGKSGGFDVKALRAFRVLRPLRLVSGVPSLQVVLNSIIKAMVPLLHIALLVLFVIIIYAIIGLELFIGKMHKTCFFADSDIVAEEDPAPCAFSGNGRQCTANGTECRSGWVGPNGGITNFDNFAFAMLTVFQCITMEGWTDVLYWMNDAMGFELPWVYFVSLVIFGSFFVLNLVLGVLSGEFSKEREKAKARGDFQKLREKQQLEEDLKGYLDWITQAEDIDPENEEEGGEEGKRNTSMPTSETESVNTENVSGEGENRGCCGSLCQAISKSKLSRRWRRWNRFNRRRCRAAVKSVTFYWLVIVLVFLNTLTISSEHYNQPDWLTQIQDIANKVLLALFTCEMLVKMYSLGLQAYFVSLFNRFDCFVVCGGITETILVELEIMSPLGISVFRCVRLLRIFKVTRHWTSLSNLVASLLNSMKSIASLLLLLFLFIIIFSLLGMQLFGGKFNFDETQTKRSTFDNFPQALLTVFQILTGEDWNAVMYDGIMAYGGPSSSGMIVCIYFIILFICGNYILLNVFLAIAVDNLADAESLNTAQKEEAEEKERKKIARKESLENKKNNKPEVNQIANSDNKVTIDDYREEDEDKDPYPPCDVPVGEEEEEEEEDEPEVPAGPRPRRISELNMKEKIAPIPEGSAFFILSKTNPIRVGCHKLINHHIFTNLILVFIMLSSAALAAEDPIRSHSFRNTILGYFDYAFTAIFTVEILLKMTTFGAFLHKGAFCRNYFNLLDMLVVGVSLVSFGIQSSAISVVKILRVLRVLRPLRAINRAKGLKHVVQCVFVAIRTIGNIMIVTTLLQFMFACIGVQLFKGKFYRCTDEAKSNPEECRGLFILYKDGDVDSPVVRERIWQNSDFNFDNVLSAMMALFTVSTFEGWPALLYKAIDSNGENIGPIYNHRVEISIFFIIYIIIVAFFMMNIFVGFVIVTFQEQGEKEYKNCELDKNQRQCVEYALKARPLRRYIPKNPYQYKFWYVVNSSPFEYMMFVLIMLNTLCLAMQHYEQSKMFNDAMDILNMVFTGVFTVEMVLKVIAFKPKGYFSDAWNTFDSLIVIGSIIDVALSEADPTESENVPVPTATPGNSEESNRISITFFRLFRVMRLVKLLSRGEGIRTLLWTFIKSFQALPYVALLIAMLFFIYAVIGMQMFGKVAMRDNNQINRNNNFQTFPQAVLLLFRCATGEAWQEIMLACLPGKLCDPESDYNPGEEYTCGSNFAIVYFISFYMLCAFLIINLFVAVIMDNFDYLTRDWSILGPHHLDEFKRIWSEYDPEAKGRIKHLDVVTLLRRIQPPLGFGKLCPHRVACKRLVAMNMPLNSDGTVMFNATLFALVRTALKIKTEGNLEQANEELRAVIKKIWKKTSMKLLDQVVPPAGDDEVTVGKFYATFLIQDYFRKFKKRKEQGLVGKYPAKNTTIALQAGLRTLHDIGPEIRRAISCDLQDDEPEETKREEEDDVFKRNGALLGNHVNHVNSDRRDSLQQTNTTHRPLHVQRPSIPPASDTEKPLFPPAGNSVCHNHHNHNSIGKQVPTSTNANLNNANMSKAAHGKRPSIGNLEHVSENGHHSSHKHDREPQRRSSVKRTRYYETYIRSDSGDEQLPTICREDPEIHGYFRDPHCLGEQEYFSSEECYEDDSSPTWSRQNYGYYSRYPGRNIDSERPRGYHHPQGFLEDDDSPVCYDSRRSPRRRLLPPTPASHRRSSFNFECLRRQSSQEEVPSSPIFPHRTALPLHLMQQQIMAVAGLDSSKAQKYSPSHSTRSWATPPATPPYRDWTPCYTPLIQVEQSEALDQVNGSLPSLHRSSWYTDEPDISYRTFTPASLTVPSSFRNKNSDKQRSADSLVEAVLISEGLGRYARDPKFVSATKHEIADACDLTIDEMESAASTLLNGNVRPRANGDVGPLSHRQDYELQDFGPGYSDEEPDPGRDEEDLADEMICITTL

FRET change, negative = inhibition, inactive:
CCCN1CCN(C(=O)c2ccc(CS(=O)c3ccc(Br)cc3)o2)CC1 (stereo unspecified) 19.1%
Cc1ccc2c(c1)-c1c(cnn1CC(=O)Nc1ccccc1N1CCN(C)CC1)CO2 -13.5%
CCOc1ccc2nc(NCCNC(=O)CC)c(C#N)cc2c1 426%
CSC1=NSC2=NC(=O)/C(=C/c3coc4ccc(O)cc4c3=O)C(=N)N12 380%
CC(C)(C)c1csc(N/N=C/c2ccc(O)cc2)n1 -17.3%
O=c1[nH]c(Nc2ccccc2Cl)cc2ccccc12 -0.01%
CCC(Sc1nc(N)c(NC(=O)c2ccc(OC)cc2)c(=O)[nH]1)C(=O)O (stereo unspecified) -18.7%
CCc1nc2ccc(C(=O)NCCc3c[nH]c4ccccc34)cn2c1N(C=O)CCC(C)C 64.1%
Cc1nc2ccccc2c2oc(C(=O)NCCCN3CCC(C)CC3)cc12 5.53%
COc1ccc(CNC(=O)c2sc(=O)n(Cc3ccc(C)cc3)c2C)cc1OC 4.95% [at 8 µM]
Cc1ccc2nc3c(cc(C(N)=S)c(=N)n3CCCOC(C)C)c(=O)n2c1 380%
O=C(NCc1nnnn1-c1ccc(Cl)cc1)C1CC(=O)N(c2ccc(F)cc2)C1 (stereo unspecified) -0.771%
CCN(CC)c1ccc2cc(S(=O)(=O)c3ccc(Cl)cc3)c(=O)oc2c1 423% [at 16 µM]
CC(=O)c1cc2ccc(O)cc2oc1=O 317%
[O-]/[N+](=C/c1ccccc1)c1ccccc1 -4.36%
O=c1[nH]c2ccccc2nc1/C=C/c1ccccc1 99.2%
Cc1oc(/N=C/c2ccc(O)cc2O)c(C#N)c1C -2.04%
N#Cc1c2ccc(OCC(N)=O)cc2n2ccccc12 477%
Cc1cc(-c2ccccc2)c2ccc(NC(=O)C(C)(C)C)nc2n1 18.8%
Cc1cccn2c(=O)c3cc(C(=O)NCc4ccco4)c(=N)n(CCc4ccccc4)c3nc12 178% [at 16 µM]
CCC(=O)N1C(C(=O)NCc2ccc(OC)cc2)CSC1c1ccc(OC)cc1 (stereo unspecified) -1.99%
Cc1ccc(-n2c(C)cc(/C=N/NC(=O)Cn3c4ccccc4c(=O)c4ccccc43)c2C)cc1 19.5%
Cc1cc(CNC(=O)c2ccc3c(c2)OCO3)c2ccccc2n1 -0.037%
COc1ccc(NC(=O)C2CCC(CNS(=O)(=O)c3cccs3)CC2)cc1 (stereo unspecified) 21.3%
Cc1cc(-c2nc3cccnc3s2)ccc1NS(=O)(=O)c1cccs1 91.9%
COc1ccccc1NS(=O)(=O)c1cc(NC(=O)CCNC(C)=O)ccc1C 189%
Cc1c(C(=O)NCc2cccc(C(F)(F)F)c2)sc(=O)n1Cc1ccc(C(=O)N(C)C)cc1 -8.19%
O=c1[nH]c(=O)c2nc(-c3ccc(Cl)cc3)cnc2[nH]1 201%
Cc1ccc(NC(=O)Nc2ccnc(-c3cccnc3)n2)cc1 77.2%
COc1ccc(S(=O)(=O)N2CCCC2CNC(=O)C(=O)NC2CCCC2)cc1 (stereo unspecified) 6.72%
CCOC(=O)C1=CN(CC2CCCO2)C=C(C(=O)OCC)C1c1ccccc1C(F)(F)F (stereo unspecified) 156%
N#C/C(=C\c1ccc(N2CCOCC2)o1)C(=O)NCCc1ccccc1 166% [at 8 µM]
COCc1cc(C)nc(SCC(=O)Oc2ccc(Cl)cc2)c1C#N 0.592%
CCCOc1ccc(NC(=O)c2c(-c3ccccc3)noc2C)cc1 8.7%
Cc1nc2ccc(S(=O)(=O)Nc3ccc(-c4nc5cccnc5s4)cc3)cc2s1 -13.8%
CCOC(=O)C1CCCN(CCCc2ccccc2)C1 (stereo unspecified) 3.01%
